# Experimental data: ChEMBL document CHEMBL1961873, “Compounds: GSK PKIS; Assays: Nanosyn kinase panel” (2012)
# How the values were obtained:
# [1] = target: Protein kinase C gamma type (Homo sapiens) (UniProt P05129); settings: at 1 µM;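 also: each value is an averaged percent inhibition of the enzyme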
# [2] = target: T1, Protein kinase C iota type (Homo sapiens) (UniProt P41743); settings: at 0.1 µM
# T1 sequence (whole entry): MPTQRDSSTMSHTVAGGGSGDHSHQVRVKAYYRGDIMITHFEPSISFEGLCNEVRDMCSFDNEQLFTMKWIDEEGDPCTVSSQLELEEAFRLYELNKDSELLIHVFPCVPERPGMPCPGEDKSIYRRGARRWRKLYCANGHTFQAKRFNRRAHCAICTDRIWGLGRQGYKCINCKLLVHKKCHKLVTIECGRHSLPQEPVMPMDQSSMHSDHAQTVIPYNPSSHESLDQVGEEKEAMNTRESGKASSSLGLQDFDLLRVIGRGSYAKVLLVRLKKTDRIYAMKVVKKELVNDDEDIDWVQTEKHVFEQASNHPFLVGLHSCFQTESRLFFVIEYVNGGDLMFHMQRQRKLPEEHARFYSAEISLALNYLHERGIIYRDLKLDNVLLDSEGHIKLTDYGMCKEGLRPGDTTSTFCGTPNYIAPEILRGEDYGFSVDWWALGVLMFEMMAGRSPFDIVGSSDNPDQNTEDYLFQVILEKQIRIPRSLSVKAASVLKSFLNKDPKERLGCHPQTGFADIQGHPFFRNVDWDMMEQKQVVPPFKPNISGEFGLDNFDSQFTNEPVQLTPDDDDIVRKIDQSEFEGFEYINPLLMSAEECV
# [3] = target: T1, Protein kinase C iota type (Homo sapiens); settings: at 1 µM
# [4] = target: Protein kinase C theta type (Homo sapiens) (UniProt Q04759); settings: at 0.1 µM
# Chain of Protein kinase C theta type (Homo sapiens) (Q04759 whole entry, looked up): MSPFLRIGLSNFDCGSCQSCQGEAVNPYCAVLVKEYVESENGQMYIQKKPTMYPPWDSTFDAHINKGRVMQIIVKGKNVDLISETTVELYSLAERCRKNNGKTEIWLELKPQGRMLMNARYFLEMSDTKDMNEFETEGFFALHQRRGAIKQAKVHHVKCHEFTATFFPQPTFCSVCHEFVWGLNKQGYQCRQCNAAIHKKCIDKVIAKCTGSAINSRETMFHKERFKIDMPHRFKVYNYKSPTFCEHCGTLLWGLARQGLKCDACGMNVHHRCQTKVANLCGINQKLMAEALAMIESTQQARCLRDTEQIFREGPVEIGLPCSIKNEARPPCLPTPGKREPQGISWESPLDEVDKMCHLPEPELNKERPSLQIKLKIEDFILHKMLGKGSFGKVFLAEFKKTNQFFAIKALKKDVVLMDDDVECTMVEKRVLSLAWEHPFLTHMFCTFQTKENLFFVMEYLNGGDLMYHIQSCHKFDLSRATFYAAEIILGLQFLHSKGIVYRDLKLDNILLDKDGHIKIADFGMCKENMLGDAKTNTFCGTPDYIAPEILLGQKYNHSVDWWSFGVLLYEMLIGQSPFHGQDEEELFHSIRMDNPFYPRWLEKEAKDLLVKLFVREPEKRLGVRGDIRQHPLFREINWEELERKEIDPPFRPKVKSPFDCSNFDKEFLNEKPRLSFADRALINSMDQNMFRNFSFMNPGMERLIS
# [5] = target: Protein kinase C theta type (Homo sapiens) (UniProt Q04759); settings: at 1 µM
# [6] = target: Protein kinase C beta type (Homo sapiens) (UniProt P05771); settings: at 0.1 µM
# Chain of Protein kinase C beta type (Homo sapiens) (P05771 2-671 limits assumed): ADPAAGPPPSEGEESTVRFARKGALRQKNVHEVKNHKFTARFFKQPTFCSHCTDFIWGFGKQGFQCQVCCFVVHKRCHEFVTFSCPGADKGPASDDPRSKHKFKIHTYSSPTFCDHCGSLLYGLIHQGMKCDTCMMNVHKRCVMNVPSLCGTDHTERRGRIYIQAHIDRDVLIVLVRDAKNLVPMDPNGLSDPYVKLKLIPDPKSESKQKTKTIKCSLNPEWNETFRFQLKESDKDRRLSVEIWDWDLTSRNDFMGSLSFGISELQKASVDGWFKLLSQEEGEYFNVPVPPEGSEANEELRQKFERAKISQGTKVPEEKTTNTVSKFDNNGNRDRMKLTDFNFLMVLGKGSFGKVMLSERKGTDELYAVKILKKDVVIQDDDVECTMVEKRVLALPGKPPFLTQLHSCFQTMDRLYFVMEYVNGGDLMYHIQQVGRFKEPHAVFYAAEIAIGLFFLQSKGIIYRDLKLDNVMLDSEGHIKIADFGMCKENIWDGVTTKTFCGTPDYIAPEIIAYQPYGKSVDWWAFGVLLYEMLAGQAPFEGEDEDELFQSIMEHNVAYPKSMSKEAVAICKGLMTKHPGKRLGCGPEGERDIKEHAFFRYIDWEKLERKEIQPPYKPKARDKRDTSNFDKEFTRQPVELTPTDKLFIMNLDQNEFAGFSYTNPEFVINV
# [7] = target: Protein kinase C beta type (Homo sapiens) (UniProt P05771); settings: at 1 µM
# [8] = target: T2, Serine/threonine-protein kinase D1 (Homo sapiens) (UniProt Q15139); settings: at 0.1 µM
# T2 sequence (whole entry): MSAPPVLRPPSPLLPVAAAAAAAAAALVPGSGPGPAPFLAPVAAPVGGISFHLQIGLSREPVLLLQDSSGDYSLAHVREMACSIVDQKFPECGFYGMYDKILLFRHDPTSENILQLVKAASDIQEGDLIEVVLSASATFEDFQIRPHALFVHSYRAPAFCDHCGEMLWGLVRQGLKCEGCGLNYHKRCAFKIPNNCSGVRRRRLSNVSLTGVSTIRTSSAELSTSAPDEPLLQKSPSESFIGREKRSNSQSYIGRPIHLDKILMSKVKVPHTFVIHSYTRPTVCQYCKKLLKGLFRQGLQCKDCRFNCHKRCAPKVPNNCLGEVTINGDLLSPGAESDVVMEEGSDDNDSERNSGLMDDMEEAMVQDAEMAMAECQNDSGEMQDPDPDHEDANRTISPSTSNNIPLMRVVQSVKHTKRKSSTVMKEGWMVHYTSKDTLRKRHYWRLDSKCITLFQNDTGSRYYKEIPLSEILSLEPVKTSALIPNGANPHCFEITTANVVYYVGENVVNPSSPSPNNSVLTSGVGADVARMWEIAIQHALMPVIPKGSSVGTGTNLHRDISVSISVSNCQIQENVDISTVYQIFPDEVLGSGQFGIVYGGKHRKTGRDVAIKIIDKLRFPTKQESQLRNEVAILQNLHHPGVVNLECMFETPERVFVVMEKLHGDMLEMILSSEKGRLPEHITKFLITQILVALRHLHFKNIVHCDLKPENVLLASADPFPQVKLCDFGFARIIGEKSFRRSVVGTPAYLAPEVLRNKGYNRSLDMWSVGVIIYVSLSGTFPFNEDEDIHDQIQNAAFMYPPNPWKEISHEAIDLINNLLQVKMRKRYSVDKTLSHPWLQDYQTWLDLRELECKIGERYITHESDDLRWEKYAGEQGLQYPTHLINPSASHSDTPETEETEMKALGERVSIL
# [9] = target: T2, Serine/threonine-protein kinase D1 (Homo sapiens); settings: at 1 µM
# [10] = target: T3, Serine/threonine-protein kinase D2 (Homo sapiens) (UniProt Q9BZL6); settings: at 0.1 µM
# T3 sequence (whole entry): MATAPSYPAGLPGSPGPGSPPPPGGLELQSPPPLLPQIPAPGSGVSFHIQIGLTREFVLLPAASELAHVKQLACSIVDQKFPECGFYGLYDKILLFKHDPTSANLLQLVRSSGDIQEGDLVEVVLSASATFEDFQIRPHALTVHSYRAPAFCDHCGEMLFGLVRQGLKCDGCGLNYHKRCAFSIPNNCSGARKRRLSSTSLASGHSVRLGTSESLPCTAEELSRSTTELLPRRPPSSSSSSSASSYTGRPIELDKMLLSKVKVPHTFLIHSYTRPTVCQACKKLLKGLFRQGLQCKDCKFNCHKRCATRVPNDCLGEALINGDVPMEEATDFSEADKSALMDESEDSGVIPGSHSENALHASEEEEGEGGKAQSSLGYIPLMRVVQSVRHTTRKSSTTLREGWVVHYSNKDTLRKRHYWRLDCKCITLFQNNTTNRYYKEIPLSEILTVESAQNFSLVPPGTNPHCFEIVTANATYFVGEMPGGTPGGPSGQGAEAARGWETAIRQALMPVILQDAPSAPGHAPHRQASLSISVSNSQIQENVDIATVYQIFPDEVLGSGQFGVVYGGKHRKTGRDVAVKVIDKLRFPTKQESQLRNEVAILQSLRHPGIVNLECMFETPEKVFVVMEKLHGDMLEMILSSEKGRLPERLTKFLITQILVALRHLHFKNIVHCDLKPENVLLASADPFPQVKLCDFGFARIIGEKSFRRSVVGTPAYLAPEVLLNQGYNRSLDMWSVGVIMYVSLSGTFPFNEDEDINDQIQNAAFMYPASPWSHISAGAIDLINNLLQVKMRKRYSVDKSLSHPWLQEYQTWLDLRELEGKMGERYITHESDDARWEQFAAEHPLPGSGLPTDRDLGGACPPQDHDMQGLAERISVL
# [11] = target: T3, Serine/threonine-protein kinase D2 (Homo sapiens); settings: at 1 µM
# [12] = target: T4, Serine/threonine-protein kinase D3 (Homo sapiens) (UniProt O94806); settings: at 0.1 µM
# T4 sequence (whole entry): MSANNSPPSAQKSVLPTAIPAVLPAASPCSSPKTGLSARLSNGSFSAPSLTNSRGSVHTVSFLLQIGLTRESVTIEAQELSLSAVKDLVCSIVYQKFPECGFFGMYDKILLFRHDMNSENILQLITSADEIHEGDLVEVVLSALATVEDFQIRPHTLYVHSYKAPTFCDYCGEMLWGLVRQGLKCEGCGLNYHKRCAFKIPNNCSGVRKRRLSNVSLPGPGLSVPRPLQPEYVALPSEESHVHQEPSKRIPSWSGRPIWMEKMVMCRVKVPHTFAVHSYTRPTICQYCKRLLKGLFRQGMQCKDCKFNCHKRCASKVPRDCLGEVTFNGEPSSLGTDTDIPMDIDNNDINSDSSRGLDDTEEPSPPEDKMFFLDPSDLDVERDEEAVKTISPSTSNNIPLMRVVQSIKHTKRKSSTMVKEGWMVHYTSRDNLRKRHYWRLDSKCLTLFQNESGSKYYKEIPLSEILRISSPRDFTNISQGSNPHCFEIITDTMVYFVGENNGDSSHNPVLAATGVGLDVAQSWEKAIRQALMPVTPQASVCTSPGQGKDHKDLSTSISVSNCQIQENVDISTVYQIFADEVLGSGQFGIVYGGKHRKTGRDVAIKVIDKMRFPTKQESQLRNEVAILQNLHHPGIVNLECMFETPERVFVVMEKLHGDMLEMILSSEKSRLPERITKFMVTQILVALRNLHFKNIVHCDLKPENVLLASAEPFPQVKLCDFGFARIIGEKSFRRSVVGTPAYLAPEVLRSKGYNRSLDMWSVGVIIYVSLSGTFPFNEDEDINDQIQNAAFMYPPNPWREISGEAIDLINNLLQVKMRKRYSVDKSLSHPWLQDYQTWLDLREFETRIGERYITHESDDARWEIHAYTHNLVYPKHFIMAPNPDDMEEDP
# [13] = target: T4, Serine/threonine-protein kinase D3 (Homo sapiens); settings: at 1 µM
# [14] = target: T5, cGMP-dependent protein kinase 1 (Homo sapiens) (UniProt Q13976); settings: at 0.1 µM
# T5 sequence (whole entry): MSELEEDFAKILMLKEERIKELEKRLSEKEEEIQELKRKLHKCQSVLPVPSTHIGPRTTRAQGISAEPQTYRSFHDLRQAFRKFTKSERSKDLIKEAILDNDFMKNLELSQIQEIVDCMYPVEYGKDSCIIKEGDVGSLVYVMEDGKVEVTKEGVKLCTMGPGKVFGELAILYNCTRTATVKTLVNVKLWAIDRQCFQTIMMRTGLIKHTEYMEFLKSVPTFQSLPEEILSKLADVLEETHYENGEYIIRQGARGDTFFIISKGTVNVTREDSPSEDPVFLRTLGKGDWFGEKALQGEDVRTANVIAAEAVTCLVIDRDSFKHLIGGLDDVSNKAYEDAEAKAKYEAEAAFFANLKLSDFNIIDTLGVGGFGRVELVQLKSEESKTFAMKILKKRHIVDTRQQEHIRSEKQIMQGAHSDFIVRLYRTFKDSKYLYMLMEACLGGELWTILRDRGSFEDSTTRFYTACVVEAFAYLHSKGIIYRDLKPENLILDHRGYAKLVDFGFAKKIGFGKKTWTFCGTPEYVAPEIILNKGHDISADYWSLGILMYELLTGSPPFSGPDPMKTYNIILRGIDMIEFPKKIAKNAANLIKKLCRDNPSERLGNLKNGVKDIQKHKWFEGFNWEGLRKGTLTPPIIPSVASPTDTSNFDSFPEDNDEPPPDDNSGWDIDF
# [15] = target: T5, cGMP-dependent protein kinase 1 (Homo sapiens); settings: at 1 µM
# [16] = target: T6, cGMP-dependent protein kinase 2 (Homo sapiens) (UniProt Q13237); settings: at 0.1 µM
# T6 sequence (whole entry): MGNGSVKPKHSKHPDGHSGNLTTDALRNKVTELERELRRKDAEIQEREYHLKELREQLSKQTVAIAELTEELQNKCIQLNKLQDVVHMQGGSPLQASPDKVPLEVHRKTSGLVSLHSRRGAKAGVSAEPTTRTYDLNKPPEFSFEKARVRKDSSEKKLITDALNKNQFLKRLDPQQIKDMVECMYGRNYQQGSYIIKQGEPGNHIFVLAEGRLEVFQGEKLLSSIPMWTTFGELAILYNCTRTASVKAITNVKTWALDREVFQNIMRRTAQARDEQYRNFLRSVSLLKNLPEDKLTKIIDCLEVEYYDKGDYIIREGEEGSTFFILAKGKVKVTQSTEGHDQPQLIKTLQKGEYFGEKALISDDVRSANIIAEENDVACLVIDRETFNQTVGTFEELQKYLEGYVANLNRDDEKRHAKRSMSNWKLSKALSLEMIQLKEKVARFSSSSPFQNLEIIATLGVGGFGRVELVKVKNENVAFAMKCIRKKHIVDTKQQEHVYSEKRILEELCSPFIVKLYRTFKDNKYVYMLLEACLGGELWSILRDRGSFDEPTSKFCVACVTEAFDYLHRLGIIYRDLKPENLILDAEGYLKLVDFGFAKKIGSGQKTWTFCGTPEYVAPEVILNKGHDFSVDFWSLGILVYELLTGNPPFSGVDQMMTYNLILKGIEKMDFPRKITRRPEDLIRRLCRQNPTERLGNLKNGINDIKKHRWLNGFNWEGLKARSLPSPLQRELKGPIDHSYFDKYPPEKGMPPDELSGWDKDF
# [17] = target: T6, cGMP-dependent protein kinase 2 (Homo sapiens); settings: at 1 µM
# [18] = target: T7, cAMP-dependent protein kinase catalytic subunit PRKX (Homo sapiens) (UniProt P51817); settings: at 0.1 µM
# T7 sequence (whole entry): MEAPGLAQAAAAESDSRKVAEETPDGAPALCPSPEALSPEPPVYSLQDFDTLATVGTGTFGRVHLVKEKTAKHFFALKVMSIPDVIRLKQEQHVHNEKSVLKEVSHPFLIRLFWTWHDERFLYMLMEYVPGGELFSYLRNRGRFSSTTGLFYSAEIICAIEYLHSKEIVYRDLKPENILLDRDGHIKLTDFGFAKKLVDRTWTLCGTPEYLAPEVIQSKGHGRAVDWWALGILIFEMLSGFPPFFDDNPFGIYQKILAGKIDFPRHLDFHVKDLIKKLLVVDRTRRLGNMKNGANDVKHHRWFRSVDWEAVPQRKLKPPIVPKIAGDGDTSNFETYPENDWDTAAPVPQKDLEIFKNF
# [19] = target: T7, cAMP-dependent protein kinase catalytic subunit PRKX (Homo sapiens); settings: at 1 µM
# [20] = target: Rho-associated protein kinase 1 (Homo sapiens) (UniProt Q13464); settings: at 0.1 µM;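 also: values are mean percent inhibition of ROCK1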
# Chain of Rho-associated protein kinase 1 (Homo sapiens) (Q13464 2-1354 limits assumed): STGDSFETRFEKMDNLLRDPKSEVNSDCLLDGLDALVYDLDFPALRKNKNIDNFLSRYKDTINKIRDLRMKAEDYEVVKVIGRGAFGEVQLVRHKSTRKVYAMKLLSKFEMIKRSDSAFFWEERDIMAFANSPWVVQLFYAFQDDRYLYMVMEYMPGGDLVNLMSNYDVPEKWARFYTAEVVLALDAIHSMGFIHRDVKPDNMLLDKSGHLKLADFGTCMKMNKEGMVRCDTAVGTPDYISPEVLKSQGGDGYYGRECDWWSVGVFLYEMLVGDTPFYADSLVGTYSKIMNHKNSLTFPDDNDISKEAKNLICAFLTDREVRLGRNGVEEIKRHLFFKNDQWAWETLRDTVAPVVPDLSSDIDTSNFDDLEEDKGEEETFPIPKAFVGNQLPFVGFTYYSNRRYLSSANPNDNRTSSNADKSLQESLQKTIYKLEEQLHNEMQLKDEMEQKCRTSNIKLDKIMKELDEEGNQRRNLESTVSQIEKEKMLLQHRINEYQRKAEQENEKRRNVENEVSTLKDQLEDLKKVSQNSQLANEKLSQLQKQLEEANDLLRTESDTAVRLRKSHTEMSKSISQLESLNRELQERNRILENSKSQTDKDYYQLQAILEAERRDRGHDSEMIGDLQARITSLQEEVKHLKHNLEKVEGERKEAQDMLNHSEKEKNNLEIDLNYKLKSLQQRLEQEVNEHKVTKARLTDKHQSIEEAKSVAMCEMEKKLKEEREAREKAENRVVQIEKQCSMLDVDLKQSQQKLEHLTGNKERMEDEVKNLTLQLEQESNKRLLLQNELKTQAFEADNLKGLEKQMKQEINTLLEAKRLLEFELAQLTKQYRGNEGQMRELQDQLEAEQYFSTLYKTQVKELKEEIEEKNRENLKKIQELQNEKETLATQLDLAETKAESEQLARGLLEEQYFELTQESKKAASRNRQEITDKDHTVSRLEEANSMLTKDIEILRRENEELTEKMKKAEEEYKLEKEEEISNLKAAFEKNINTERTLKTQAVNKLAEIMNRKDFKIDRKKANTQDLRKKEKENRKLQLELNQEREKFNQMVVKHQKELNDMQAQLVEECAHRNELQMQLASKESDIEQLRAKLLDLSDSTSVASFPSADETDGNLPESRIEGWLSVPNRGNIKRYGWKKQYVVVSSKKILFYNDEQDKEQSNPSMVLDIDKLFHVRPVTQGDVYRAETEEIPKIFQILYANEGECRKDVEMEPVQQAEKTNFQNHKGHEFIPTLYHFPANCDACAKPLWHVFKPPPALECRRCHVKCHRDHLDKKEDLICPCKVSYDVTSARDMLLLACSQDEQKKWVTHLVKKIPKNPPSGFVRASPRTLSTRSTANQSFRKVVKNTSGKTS
SMILES,inhibition [1] [%],inhibition [2] [%],inhibition [3] [%],inhibition [4] [%],inhibition [5] [%],inhibition [6] [%],inhibition [7] [%],inhibition [8] [%],inhibition [9] [%],inhibition [10] [%],inhibition [11] [%],inhibition [12] [%],inhibition [13] [%],inhibition [14] [%],inhibition [15] [%],inhibition [16] [%],inhibition [17] [%],inhibition [18] [%],inhibition [19] [%],inhibition [20] [%]
CS(=O)(=O)CCNCc1ccc(-c2ccc3ncnc(Nc4ccc(OCc5cccc(C(F)(F)F)c5)cc4)c3c2)o1,-0.26,2.37,2.7,2.36,5.13,1.56,3.15,4.62,6.2,5.3,4.34,5.01,5.61,3.52,4.77,2.31,6.67,2.61,1.41,2.09
CS(=O)(=O)Nc1ccc(-c2cc(-c3ccccc3)cc(C(N)=O)c2N)cc1,1.39,1.17,1.73,0.69,0.71,0.99,1.98,1.67,1.98,0.22,1.14,1.65,2.57,2.68,2.84,1.37,2.4,1.16,1.26,1.5
NC(=O)c1ccc2c(-c3ccnc(NCCCO)n3)c(-c3ccc(F)cc3)nn2c1,7.09,1.98,3.92,2.7,2.63,4.8,24.3,6.13,25.5,7.41,32.7,7.38,28.4,3.77,5.16,1.84,3.89,1.77,1.05,1.85
COc1ccc(Nc2ncc(-c3ccccc3)o2)cc1OC,1.49,-0.08,0.61,-0.85,-0.93,-0.24,1.4,0.41,2.5,0.6,3.42,0.5,2.14,0.71,3.32,0.93,3.83,-0.11,-0.56,-0.21
